# High-throughput results (PubChem)
# MITF inh: blocks human microphthalmia-associated transcription factor; O75030; AlphaScreen MITF homodimerization, bead proximity signal; inhibition, % at 2.6 µM; 650,000 tested, 0.91% active; AID 1259374; in the data active = inhibition above about 50%;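 also: 0% = vehicle wells with protein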
# TEAD-YAP block: TEAD-YAP interaction inhibition; HEK-TIYL cells, TEAD-Gal4/YAP UAS-luciferase luminescence; inhibition, % at 9.12 µM; 640,000 tested, 1.4% active; AID 1259422; in the data active = inhibition above about 32%;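 also: 0% = median of test compound wells and 100% = reference inhibitor wells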
# FBW7 activator: activators of human E3 ligase FBW7; Q969H0; AlphaScreen FBW7–phospho-cyclin E peptide binding, activator screen; normalized activity (activation), % at 26.1 µM; 650,000 tested, 0.13% active; AID 1259310; in the data active = normalized activity above about 1.9%;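 also: purified mutant Fbw7 with reduced substrate affinity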
# Target sequence (Q969H0 whole entry, looked up): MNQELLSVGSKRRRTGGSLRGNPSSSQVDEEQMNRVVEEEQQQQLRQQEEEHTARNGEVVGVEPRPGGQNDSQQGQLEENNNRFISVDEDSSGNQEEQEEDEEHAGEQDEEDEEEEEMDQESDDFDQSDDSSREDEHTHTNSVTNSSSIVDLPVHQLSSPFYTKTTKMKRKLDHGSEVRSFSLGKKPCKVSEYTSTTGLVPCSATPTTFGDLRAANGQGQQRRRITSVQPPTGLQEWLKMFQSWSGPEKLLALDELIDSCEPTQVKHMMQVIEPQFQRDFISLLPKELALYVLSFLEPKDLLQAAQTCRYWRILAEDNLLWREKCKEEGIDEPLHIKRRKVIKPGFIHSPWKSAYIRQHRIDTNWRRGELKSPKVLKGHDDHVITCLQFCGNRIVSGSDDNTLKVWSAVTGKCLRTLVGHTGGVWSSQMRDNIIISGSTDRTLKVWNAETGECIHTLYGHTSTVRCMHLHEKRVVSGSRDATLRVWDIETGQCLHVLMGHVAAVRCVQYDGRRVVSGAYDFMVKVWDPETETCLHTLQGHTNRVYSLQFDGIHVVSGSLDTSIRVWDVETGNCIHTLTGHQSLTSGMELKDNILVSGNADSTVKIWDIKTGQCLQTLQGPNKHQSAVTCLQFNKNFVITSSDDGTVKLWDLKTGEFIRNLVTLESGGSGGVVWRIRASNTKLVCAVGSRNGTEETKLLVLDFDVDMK
# GPR151 activ: activates the human receptor GPR151. Q8TDV0. PathHunter beta-arrestin GPR151 cells, luminescence. activation, % at 11.2 µM. 650,000 tested, 1% active; in the data active = activation above about 4.9%;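 also: 0% = median of compound wells and 100% = cells with positive control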
# GPR151 confirm: human GPR151 activation, confirmation screen | 6,700 tested, under 10 active | activation, % at 11.2 µM | GPR151 PathHunter beta-arrestin cells, luminescence, 90 min; % of EA-reagent control over plate median | shares compounds with GPR151 activ;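 active = mean percent activation across replicates above the confirmation screen cutoff of 4.91%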
# GPR119 counter: GPR119 activation, counter-screen for GPR151 activators; 6,700 tested, 0.3% active; GPR119 PathHunter beta-arrestin cells, luminescence, 90 min; 0 = compound-well median, 100 = enzyme-acceptor control; shares compounds with GPR151 activ; activation, % at 11.2 µM;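 active = mean percent activation in the counterscreen above 29.09%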;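 also: counterscreen on off-target GPR119 to flag nonselective hits from the GPR151 activator screen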
# Starred values were filed as active, the others as inactive; nt = no result given. In the library only some 3.4% were active in any assay of this set; here they are far more common.
SMILES,MITF inh,TEAD-YAP block,FBW7 activator,GPR151 activ,GPR151 confirm,GPR119 counter
Cc1ccc(-c2nc(-c3nonc3N)no2)cc1,8.5,-30.4,0.1,1.6,nt,nt
CCOC(=O)CNS(=O)(=O)Cc1ccccc1,19.9,3.6,0.6,6.8*,0.2,-7.4
O=C(/C=C/c1cccc(Cl)c1)Nc1ccncc1,0.6,-26.1,0.0,23.6*,0.3,-9.1
Cc1cc(C)nc(N/N=C/c2cc([N+](=O)[O-])ccc2O)n1,43.7,18.8,-1.3,0.3,nt,nt
CCn1c2ccccc2c2cc(CN3CCN(C(=O)c4c(OC)cccc4OC)CC3)ccc21,39.8,-6.5,-0.2,-1.2,nt,nt
O=C1CCC(c2sc(Cl)c(Cl)c2Cl)=NN1c1ccccc1,4.0,-4.0,0.0,11.6*,0.3,-5.1
CCOC(=O)N1CCN(S(=O)(=O)c2cc(C(=O)O)ccc2F)CC1,0.6,-5.8,-0.1,5.8*,0.5,12.6
CCOc1cc(/C=C2/C(=O)NN(c3cccc(C)c3)C2=O)ccc1O,7.3,21.3,-0.1,3.0,nt,nt
CCN1CCN(C(=O)c2nc(-c3cccc(F)c3)n3c2CCCCC3)CC1,2.4,8.6,-0.1,5.5*,1.0,3.0
CCN(CC)c1ccc2cc(Cl)c(=O)oc2c1,-27.3,-14.4,1.1,0.0,nt,nt
CCc1ccc(N2C(=O)CN(CC(=O)OC)C2=S)cc1,3.6,4.2,0.8,-0.4,nt,nt
O=C1CCCN1CCn1cnc2c(Nc3ccc(N4CCOCC4)cc3)nc(N3CCc4ccccc4C3)nc21,-5.2,3.1,-0.4,12.6*,0.2,-6.0
Cc1nn(C)c(C)c1-c1nccc(NCc2nc3ccccc3[nH]2)n1,-3.6,-2.8,-0.1,5.9*,0.2,-3.8
CCCCCC(=O)/C=C/[C@@H]1[C@@H](C/C=C\CCCC(=O)O)[C@@H](O)C[C@H]1O,-2.2,nt,nt,5.5*,1.0,7.1
CN(C)CCCNc1ccc(S(N)(=O)=O)cc1[N+](=O)[O-],8.3,1.6,0.7,5.7*,0.4,3.3
Cc1cc(N/N=C\c2ccccc2)nc(-c2ccccc2O)n1,6.3,14.6,0.1,0.1,nt,nt
CCC(=O)Nc1cccc(NC(=O)COc2ccc([N+](=O)[O-])cc2)c1,7.7,3.3,0.0,12.4*,-0.1,-2.2
Cc1cc(C)cc(OCC(=O)Nc2ccccn2)c1,9.8,-42.3,-0.1,-0.7,nt,nt
O=C(NCc1ccco1)C1CN(C(=O)c2ccc(F)c(F)c2)C1,-1.4,1.7,-0.2,1.3,nt,nt
COc1ccc(CCNC(=O)c2cnc(Nc3nccc4ccccc34)s2)cc1,18.1,0.2,0.1,5.8*,-0.1,-7.9
O=C1CN(c2ccc(S(=O)(=O)N3CCC(Cc4ccccc4)CC3)cn2)CCN1,-1.2,-3.8,0.1,7.3*,0.6,6.8
CC(NCC(C)(C)CN(C)C)C(=O)Nc1ccccc1 (stereo unspecified),5.7,4.5,-0.1,7.0*,0.9,2.7
CCN(CC)CC(=O)NC1(C)CCCCC1c1ccc(O)cc1 (stereo unspecified),-0.1,2.3,-0.1,-0.8,nt,nt
COc1ccccc1CCNS(=O)(=O)c1cn(C)c(=O)n(C)c1=O,-4.0,5.7,0.3,3.0,nt,nt
CCOc1ccc(S(=O)(=O)Nc2ccccc2Br)c2cccnc12,7.5,-6.0,-0.2,0.6,nt,nt
SMILES,MITF inh,TEAD-YAP block,FBW7 activator,GPR151 activ,GPR151 confirm,GPR119 counter
CCn1c(=O)c2c(nc3n(C)c(C)cn23)n(C)c1=O,5.8,22.3,-0.1,8.0*,0.8,2.5
Cc1cccc(-n2cc(-c3ccccc3)c3c(NCCc4ccccc4)ncnc32)c1,1.7,-5.4,0.2,6.0*,-0.2,9.2
Cc1cc(Br)ccc1OCC(=O)Nc1ccc(Cl)cn1,17.2,-24.6,0.2,0.1,nt,nt
O=C(N/N=C/c1ccccc1O)c1cccc(Br)c1,9.2,-13.0,0.0,-0.3,nt,nt
CCCN(CCO)Cc1cccc2ccccc12,-4.2,-3.0,-0.2,1.5,nt,nt
CC(C)CC(=O)N1CCC(c2nc3c(nnn3Cc3cccc(F)c3)c(=O)[nH]2)CC1,3.4,5.3,0.0,5.6*,1.3,7.0
CCOC(=O)c1ccc(NC(=O)c2cccc(OCC)c2)cc1,-4.9,-18.3,0.2,-1.8,nt,nt
Cc1c(O)ccc(C(=O)CN2CCN(c3ccccc3F)CC2)c1O,-0.7,3.1,-0.1,5.0*,0.7,0.9
Cc1cc(NCC2CCCO2)nc(Nc2ccc(N3CCOCC3)cc2)n1 (stereo unspecified),3.6,19.9,-0.1,4.9*,-0.4,-6.6
CC[n+]1c(/C=C/N(C)c2ccccc2)oc(-c2ccccc2)c1-c1ccccc1,1.9,91.7*,0.0,5.7*,0.5,18.4
O=C(CSc1ccc(Br)cc1)Nc1ccc([N+](=O)[O-])cc1,6.4,12.9,0.0,6.4*,0.8,-14.0
Cc1ccc(OCc2cc(C(=O)N3CCCCC3CCc3ccccn3)no2)cn1 (stereo unspecified),7.8,17.0,0.0,-0.7,nt,nt
O=C(Nc1cccnc1)c1ccc2c(c1)C(=O)N(C1CCCCC1)C2=O,-3.9,-5.7,0.1,-1.5,nt,nt
O=C(Nc1ccccc1NC(=O)c1cc2ccccc2o1)c1ccccn1,-3.2,-3.8,-0.1,0.4,nt,nt
CC(=O)Oc1ccc(/C=C2\N=C(c3cccc(C)c3)OC2=O)cc1OC(C)=O,0.2,2.3,-0.2,7.6*,1.6,0.8
CN(C)CCNC(=S)Nc1ccc(C(=O)O)cc1,-3.3,0.4,0.1,10.2*,0.2,-3.9
CC(C)(C)NC(=O)Cn1cc(S(=O)(=O)Cc2ccccc2)c2ccccc21,0.7,-10.6,0.0,8.3*,0.3,-2.7
Cc1ccc(OCC(=O)Nc2ccc(-c3nc4ccc(C)cc4s3)cc2)cc1,6.3,-17.3,0.2,-0.3,nt,nt
Cc1nc(N2CCOCC2)c2oc3ccccc3c2n1,14.4,-2.6,-0.2,7.4*,0.0,3.1
CCCNC(=O)c1cccc(-c2ccc(N3CCN(C)CC3)cc2)n1,-3.3,-16.4,0.0,1.4,nt,nt
CC(=O)NS(=O)(=O)c1ccc(NC(=O)COc2ccc([N+](=O)[O-])cc2)cc1,0.2,13.6,0.2,6.1*,-0.1,0.9
O=[N+]([O-])c1nn(-c2ccccc2)n(O)c1=NCc1ccccc1,-75.5,-20.9,-0.2,-1.3,nt,nt
